High-throughput results (PubChem BioAssay)
Pf growth 96h – inhibits malaria parasite growth, 96 h; P. falciparum luciferase reporter growth, 96 h; Potency, µM (series often up to 28.7 µM), most hits filed as inhibitors; hit rate 6.9% among 320,000; AID 504834; active = well fitted inhibition curve with a large enough effect; inconclusive = small, poorly fitted or top-dose-only effect, or another doubt; inactive = no such curve, though single readings can be large or run the other way
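Two-generation exposure (96 h) targets delayed-death phenotype. Reporter parasites carrying integrated firefly luciferase, in red cells at 2% hematocrit and 0.05% parasitemia final, kept at 37 C, 5% CO2; luminescence loss indicates inhibition.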
NS1 function inh – inhibitors of influenza NS1 protein function; Potency, µM (top dose mostly 46.1 µM); hit rate 0.4% among 270,000; note: actives are rising curves; nearly all actives have a fitted effect of over 50% in size
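Growth recovery, yeast-based: influenza A NS1 expressed in S. cerevisiae causes slow growth, and suppressors are detected by OD600. The parent strain without NS1 is used as positive control.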
Pf growth 48h – P. falciparum growth inhibition at 48 hours (one generation); P. falciparum luciferase growth in erythrocytes, 48 h; hit rate 5.9% among 310,000; AID 504832; Potency, µM (titrated, usually from 28.7 µM), hits mostly inhibitors; active = well fitted inhibition curve with a large enough effect; inconclusive = small, poorly fitted or top-dose-only effect, or another doubt; inactive = no such curve, though single readings can be large or run the other way
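Luciferase-expressing P. falciparum in infected erythrocytes (2% hematocrit, 0.1% parasitemia final) in RPMI 1640/0.5% Albumax were exposed to compound for 48 hours at 37 C, 5% CO2; growth read as luminescence.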
SARS PLP yeast – blocks SARS-CoV papain-like protease in a yeast assay; S. cerevisiae expressing SARS-CoV PLpro, growth rescue; Potency, µM (highest dose often 32.9 µM), hits mostly activators; hit rate 0.19% among 330,000; note: nearly all actives have a fitted effect of over 55% in size
Numbers stand for hits; – = inactive; ? = inconclusive; · = no result given; ! = not confirmed by another sample. Hits are enriched below; roughly 10% of the tested compounds scored in any of these assays. Unless noted, calls come from the whole dose curve.

SMILES	Pf growth 96h	NS1 function inh	Pf growth 48h	SARS PLP yeast
O=c1[nH]c2cc3c(cc2cc1CN(Cc1ccco1)C(=S)NCC1CCCO1)OCCO3 (stereo unspecified)	?	–	–	–
CCN(CC)CCCNC(=S)N1CCN(c2nc(-c3ccc(F)cc3)cs2)CC1	–	–	9.28µM	–
Cn1nc(C(=O)OCC(=O)c2ccc(Cl)cc2)c2ccccc2c1=O	·	·	·	–
CCCc1nc2ccccc2c(C(=O)OCC(=O)Nc2cccc(S(=O)(=O)N3CCOCC3)c2)c1CC	7.4µM	–	?	–
CCCCC(=O)NC(c1ccccc1Cl)c1ccc2cccnc2c1O (stereo unspecified)	–	–	2.33µM	?
C=CCNC(=O)c1oc2ccc(S(=O)(=O)N(CC)CC)cc2c1C	10µM	–	?	–
CC(=O)N1CCN(S(=O)(=O)c2cccc(C(=O)NC3CC3)c2)CC1	–	·	–	–
COc1ccc(OC)c(S(=O)(=O)NCC(c2cccs2)N2CCc3ccccc3C2)c1 (stereo unspecified)	?	·	15µM	–
O=C(Nc1nnc(-c2ccco2)o1)c1ccc(Cl)s1	?	–	–	–
Cc1ccc2c(c1)c1c(c(=O)n(-c3ccccc3C)c(=O)n1CC(=O)NCC1CCCO1)n2C (stereo unspecified)	9.3µM	–	?	–
COCCN1C=C(C(=O)OC)C(c2ccccc2C(F)(F)F)C(C(=O)OC)=C1	?	–	?	–
COc1cccc(CNC(=O)c2ccc(Cl)c(NC3=NC4CS(=O)(=O)CC4S3)c2)c1 (stereo unspecified)	2.62µM	–	–	–
Cc1cc(C)cc(NC(=O)c2nnn(Cc3cc(C)ccc3C)c2N)c1	10µM	–	?	–
CCOC(=O)C1CCN(C(=O)C(=O)c2cn(CC(=O)N3CCCCCC3)c3ccccc23)CC1	10µM	–	12µM	–
COC(=O)c1cn(NC(=O)C2COc3ccccc3O2)c(=O)c2ccccc12 (stereo unspecified)	–	–	–	–
O=C(O)c1cccc(CSc2n[nH]c(-c3ccc(Cl)cc3Cl)n2)c1	?	–	–	–
Cc1ccc2[nH]c(=O)c(CN(CCc3ccccc3)Cc3nnnn3CC3CCCO3)cc2c1 (stereo unspecified)	?	–	?	–
CCc1nnc(NC(=O)C2CCN(c3ncnc4sc(C)c(C)c34)CC2)s1	–	·	–	–
N#Cc1ccccc1OCC(=O)NCC1(N2CCCCC2)CCCCC1	–	–	3.3µM	–
Cc1cc(C)c(S(=O)(=O)c2ccccc2C)c(SCC(C)C)n1	12µM	–	?	–
Oc1c(CNc2ccccc2)cc(COCc2ccccc2)c2cccnc12	3.3µM	·	1.2µM	4.5µM!
CCN(CC)CC#CCC(O)(c1ccccc1)c1ccccc1	–	–	?	–
COc1ccc(OC)c(CNC(=O)C2CCC(=O)N2C(C)C)c1 (stereo unspecified)	?	–	–	–
Cc1cc2cc(C(=O)N3CCc4c([nH]c5ccccc45)C3c3ccccn3)ccc2o1 (stereo unspecified)	9.3µM	–	10µM	–
CC1Sc2ccc(S(=O)(=O)N3CCC(C(=O)NCc4ccccc4)CC3)cc2NC1=O (stereo unspecified)	1.04µM	–	?	–
SMILES	Pf growth 96h	NS1 function inh	Pf growth 48h	SARS PLP yeast
CCCc1nc2ccccc2c(C(=O)OCC(=O)NC2CC2)c1CC	·	·	·	–
Cc1cccc(-n2c(SCC(=O)NC3CCCC3)nnc2-c2ccoc2C)c1	–	–	13.1µM	–
Cc1[nH]c2ccccc2c1C(=O)C(=O)NCCC1=CCCCC1	?	–	2.9µM	–
Cc1cccc(NC(=O)CN(C)C(=O)C2CCCC2)c1C	–	·	–	–
O=C(CN1CCOCC1)NCc1cc([N+](=O)[O-])ccc1O	?	–	–	–
Cc1c(Cl)cccc1NC(=O)C(=O)NNC(=O)c1ccccc1F	–	·	–	–
Cc1nn(-c2ccccc2)nc1C(=O)Oc1cc(C(F)(F)F)nn1-c1ccccc1	–	?	0.37µM	–
CSc1nc2cc(Oc3cccc(Cl)c3Cl)c(Cl)cc2[nH]1	12µM	·	6.75µM	–
O=C(Nc1ccncc1)Nc1ccccn1	8.3µM	–	–	–
Cc1cn(CC[C@H](N)C(=O)O)c(=O)[nH]c1=O	·	–	·	·
O=C(CCCc1c[nH]c2ccccc12)NCCc1c[nH]c2ccccc12	?	–	?	–
O=C(NCCc1cccs1)C12CN(Cc3ccccc3)CC1C(c1cccc([N+](=O)[O-])c1)=NO2 (stereo unspecified)	?	–	8.3µM	–
COc1ccc(/C=C2/S/C(=N/S(=O)(=O)Cc3ccccc3)NC2=O)cc1OC	12µM	–	?	–
CCCCC(=O)NC(c1ccc(C(C)C)cc1)c1ccc2cccnc2c1O (stereo unspecified)	–	–	1.65µM	7.08µM
Cc1cc(C)cc(NC(=O)CSc2nnc(CNC(=O)c3cccs3)o2)c1	–	–	–	–
COc1ccc(CCNC(=O)c2cc(C)oc2C)cc1	–	–	–	–
O=[N+]([O-])c1cccc(-c2nnc(-c3ccccc3)o2)c1	–	–	–	–
CC1C(=O)CC(c2ccccc2)NC1c1ccccc1 (stereo unspecified)	–	–	·	–
COCCNC(=O)C(c1ccc(Cl)cc1)N(Cc1ccco1)C(=O)CCC(=O)Nc1ccccn1 (stereo unspecified)	13.1µM	–	–	–
COc1ccccc1NC(=S)NC(NC(=O)C(C)C)C(Cl)(Cl)Cl (stereo unspecified)	–	–	7.4µM	–
COC(=O)c1c(NC(=S)NNC(=O)c2ccc(Cl)s2)sc(C(=O)N(C)C)c1C	–	–	–	–
Cc1cc2c(s1)c1c(C)nn(Cc3ccccc3F)c(=O)c1n2C	–	·	?	5.01µM
CC(=O)NC(c1ccccc1)c1cc([N+](=O)[O-])c2cccnc2c1O (stereo unspecified)	–	·	?	–
Cc1cccc(NC(=O)c2ccc(Cl)c(S(=O)(=O)N3CCc4ccccc43)c2)n1	11.7µM	·	11.7µM	–
CC(C)c1ccc(NC(=O)COC(=O)C2CC3C=CC2C3)cc1 (stereo unspecified)	·	·	·	–
SMILES	Pf growth 96h	NS1 function inh	Pf growth 48h	SARS PLP yeast
CCCCCN1C2=NCCN2c2ccccc21	8.3µM	–	?	–
O=C(CCNS(=O)(=O)c1ccccc1F)NC1CCCCCC1	–	·	–	–
O=C(c1n[nH]c2ccccc12)N1CCN(S(=O)(=O)c2ccc3ccccc3c2)CC1	–	–	?	–
COc1ccccc1CNS(=O)(=O)c1cccc(S(=O)(=O)N2CCOCC2)c1	·	–	–	–
O=C(Nc1ccc(Br)cc1)c1cccc2c1C(=O)N(C1CCCCC1)C2	–	–	?	–
CS/C(=N\S(=O)(=O)c1cccs1)NC(=O)CSc1nc2ccccc2s1	6.6µM	–	·	–
Cc1cc(C)c(S(=O)(=O)NCC(c2ccco2)N2CCc3ccccc3C2)c(C)c1 (stereo unspecified)	?	·	9.3µM	–
CCCCn1c(N)c(N(CC(C)C)C(=O)c2cc(-c3ccncc3)nc3ccccc23)c(=O)[nH]c1=O	–	·	?	–
CCc1ccc(-c2nc(CN3CCC(C(=O)NCCN(CC)c4ccccc4)CC3)c(C)o2)cc1	–	–	?	–
CCOC(=O)C1=C(C)N=C2SC(C)C(=O)N2C1c1cccc(F)c1 (stereo unspecified)	?	–	·	–
